In PubChem BioAssay (NCI):
Several values for one entry are separate records, joined by “and”; a condition that tells them apart may be missing. Equal values may be shown once. Compounds without any hit were thinned out: in the full panel of roughly 83,000, 20% have a hit.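 Single-dose data. Exposure time 48 hours. Values below 10 considered active.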 Activity calls are given as the source filed them.

Legend:
Experiment in all cases: NCI-60 one-dose screen, 48 h (100 = growth as untreated, 0 = no growth, -100 = all killed)
DU-145 prostate = system: DU-145 prostate
K-562 leukemia = system: K-562 leukemia
MALME-3M melanoma = system: MALME-3M melanoma
MDA-MB-231 breast = system: MDA-MB-231 breast
RXF 393 renal = system: RXF 393 renal
SF-268 CNS = system: SF-268 CNS
SF-295 CNS = system: SF-295 CNS
SF-539 CNS = system: SF-539 CNS
UACC-257 melanoma = settings: 10 µM unless noted
M14 melanoma = system: M14 melanoma
HCT-15 colon = system: HCT-15 colon
HT29 colon = system: HT29 colon
SNB-75 CNS = system: SNB-75 CNS
SNB-19 CNS = system: SNB-19 CNS
U251 CNS = settings: 10 µM unless noted
PC-3 prostate = system: PC-3 prostate
SK-MEL-5 melanoma = system: SK-MEL-5 melanoma
UACC-62 melanoma = system: UACC-62 melanoma
LOX IMVI melanoma = settings: 10 µM unless noted
SK-MEL-28 melanoma = system: SK-MEL-28 melanoma

Measured: growth

O=C(/C=C/C=C/c1ccccc1)c1ccco1
inactive: DU-145 prostate; 10 µM unless noted 99.7% | K-562 leukemia; 10 µM unless noted 43% | MALME-3M melanoma; 10 µM unless noted 113% | MDA-MB-231 breast; 10 µM unless noted 102% | RXF 393 renal; 10 µM unless noted 46% | SF-268 CNS; 10 µM unless noted 91.5% | SF-295 CNS; 10 µM unless noted 112% | SF-539 CNS; 10 µM unless noted 106% | UACC-257 melanoma 108% | M14 melanoma; 10 µM unless noted 93.9% | HCT-15 colon; 10 µM unless noted 92.2% | HT29 colon; 10 µM unless noted 85.4% | SNB-75 CNS; 10 µM unless noted 83% | SNB-19 CNS; 10 µM unless noted 92.5% | U251 CNS 56.4% | PC-3 prostate; 10 µM unless noted 85.9% | SK-MEL-5 melanoma; 10 µM unless noted 91.1% | UACC-62 melanoma; 10 µM unless noted 72.1%

CNc1ccc2c(c1)c1ccccc1n2C
inactive: DU-145 prostate; 10 µM unless noted 102% | K-562 leukemia; 10 µM unless noted 105% | MALME-3M melanoma; 10 µM unless noted 106% | MDA-MB-231 breast; 10 µM unless noted 98.5% | RXF 393 renal; 10 µM unless noted 113% | SF-268 CNS; 10 µM unless noted 95.1% | SF-295 CNS; 10 µM unless noted 98.7% | SF-539 CNS; 10 µM unless noted 98.1% | UACC-257 melanoma 107% | M14 melanoma; 10 µM unless noted 116% | HCT-15 colon; 10 µM unless noted 104% | HT29 colon; 10 µM unless noted 115% | SNB-75 CNS; 10 µM unless noted 98.7% | SNB-19 CNS; 10 µM unless noted 111% | U251 CNS 95.9% | PC-3 prostate; 10 µM unless noted 96% | SK-MEL-5 melanoma; 10 µM unless noted 101% | UACC-62 melanoma; 10 µM unless noted 100% | LOX IMVI melanoma 99.9%

COc1cc(/C=C/C(C)=O)ccc1O
inactive: DU-145 prostate; 10 µM unless noted 105% and 101% | K-562 leukemia; 10 µM unless noted 105% and 98.2% | MALME-3M melanoma; 10 µM unless noted 90.6% and 137% | MDA-MB-231 breast; 10 µM unless noted 96.4% and 111% | RXF 393 renal; 10 µM unless noted 100% and 121% | SF-268 CNS; 10 µM unless noted 90.3% and 99% | SF-295 CNS; 10 µM unless noted 107% and 114% | SF-539 CNS; 10 µM unless noted 86.1% and 93.9% | UACC-257 melanoma 106% and 109% | M14 melanoma; 10 µM unless noted 99.7% and 101% | HCT-15 colon; 10 µM unless noted 96.9% and 96.3% | HT29 colon; 10 µM unless noted 109% and 125% | SNB-75 CNS; 10 µM unless noted 98.4% and 82.5% | SNB-19 CNS; 10 µM unless noted 98.3% and 112% | U251 CNS 103% and 104% | PC-3 prostate; 10 µM unless noted 92.5% and 102% | SK-MEL-5 melanoma; 10 µM unless noted 97% and 113% | UACC-62 melanoma; 10 µM unless noted 88.5% and 107% | LOX IMVI melanoma 104%

O=C(Nc1cccc(Br)c1)Oc1cccc2cccnc12
inactive: DU-145 prostate; 10 µM 115% | DU-145 prostate; 100 µM 35.6% | K-562 leukemia; 10 µM 109% | K-562 leukemia; 100 µM 12.6% | MALME-3M melanoma; 10 µM 114% | MDA-MB-231 breast; 10 µM 98.4% | MDA-MB-231 breast; 100 µM 15.1% | RXF 393 renal; 10 µM 106% | RXF 393 renal; 100 µM 55.6% | SF-268 CNS; 10 µM 107% | SF-268 CNS; 100 µM 20.9% | SF-295 CNS; 10 µM 97.4% | SF-539 CNS; 10 µM 97.1% | M14 melanoma; 10 µM 99.4% | M14 melanoma; 100 µM 16% | HCT-15 colon; 10 µM 94.1% | HT29 colon; 10 µM 92.1% | HT29 colon; 100 µM 57.8% | SNB-75 CNS; 10 µM 83.4% | SNB-75 CNS; 100 µM 41.6% | SNB-19 CNS; 10 µM 100% | SNB-19 CNS; 100 µM 48.7% | U251 CNS 21.1% [100 µM] | PC-3 prostate; 10 µM 92.9% | PC-3 prostate; 100 µM 11.7% | SK-MEL-5 melanoma; 10 µM 101% | UACC-62 melanoma; 10 µM 97.5% | UACC-62 melanoma; 100 µM 11.7% | SK-MEL-28 melanoma; 10 µM 105% | SK-MEL-28 melanoma; 100 µM 48.2%
active: MALME-3M melanoma; 100 µM 7.15% | SF-295 CNS; 100 µM 9.21% | SF-539 CNS; 100 µM 9.58% | UACC-257 melanoma 7.41% [100 µM] | HCT-15 colon; 100 µM 5.53% | SK-MEL-5 melanoma; 100 µM 2.15%

CCCCCCCCCCCCCCCCN(CC)CC
active: DU-145 prostate; 10 µM unless noted -48.4% | K-562 leukemia; 10 µM unless noted -73.5% | MALME-3M melanoma; 10 µM unless noted -90.3% | MDA-MB-231 breast; 10 µM unless noted -86.9% | RXF 393 renal; 10 µM unless noted -86.2% | SF-268 CNS; 10 µM unless noted -34.8% | SF-295 CNS; 10 µM unless noted -92.9% | SF-539 CNS; 10 µM unless noted -98.2% | UACC-257 melanoma -51.9% | M14 melanoma; 10 µM unless noted -16.9% | HCT-15 colon; 10 µM unless noted -90.2% | HT29 colon; 10 µM unless noted -56.8% | SNB-75 CNS; 10 µM unless noted -22.6% | SNB-19 CNS; 10 µM unless noted -87.9% | U251 CNS -66.8% | PC-3 prostate; 10 µM unless noted 0.915% | SK-MEL-5 melanoma; 10 µM unless noted -97.7% | UACC-62 melanoma; 10 µM unless noted -86.6% | LOX IMVI melanoma -100% | SK-MEL-28 melanoma; 10 µM unless noted -91%

COc1cc(/C=C(/C)C[N+](=O)[O-])ccc1O
active: MALME-3M melanoma; 10 µM unless noted -12.2%
inactive: DU-145 prostate; 10 µM unless noted 101% | K-562 leukemia; 10 µM unless noted 69.7% | MDA-MB-231 breast; 10 µM unless noted 89.8% | RXF 393 renal; 10 µM unless noted 91.2% | SF-268 CNS; 10 µM unless noted 101% | SF-295 CNS; 10 µM unless noted 99.3% | SF-539 CNS; 10 µM unless noted 105% | UACC-257 melanoma 33.5% | M14 melanoma; 10 µM unless noted 83.2% | HCT-15 colon; 10 µM unless noted 46.1% | HT29 colon; 10 µM unless noted 101% | SNB-75 CNS; 10 µM unless noted 78.4% | SNB-19 CNS; 10 µM unless noted 97.8% | U251 CNS 92% | PC-3 prostate; 10 µM unless noted 93.8% | SK-MEL-5 melanoma; 10 µM unless noted 101% | UACC-62 melanoma; 10 µM unless noted 83.6% | LOX IMVI melanoma 47.5% | SK-MEL-28 melanoma; 10 µM unless noted 54.3%
